Assay results taken from PubChem BioAssay (EPA / NIEHS).
Records with an inconclusive call do not appear. The source made the active and inactive calls. How the source made its calls: active means hit-call score of the fitted dose curve at least 0.9, where 1 is the maximum; inconclusive means response in the unintended direction; inactive means score below 0.9.

Experiments:
[1] = molecular target: Estrogen receptor (Homo sapiens) (UniProt P03372); test: OT_ER_ERaERa_1440: Odyssey Thera (OT) 24-hour HEK293T Protein-Complementation Assay for Estrogen Receptor-alpha/-alpha Homodimer (AID 2283349);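 further: hits raise fluorescence above DMSO for agonists and antagonists alike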
Summary of the method: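 Readout is the rise in mean fluorescence from reporter fragment complementation when ERα LBD (aa 310-547) units dimerize in HEK293T cells. Measured 24 h after dosing and analysed as increase over DMSO control.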

[2] = molecular target: Estrogen receptor (Homo sapiens) (UniProt P03372); test: OT_ER_ERaERa_0480: Odyssey Thera (OT) 8-hour HEK293T Protein-Complementation Assay for Estrogen Receptor-alpha/-alpha Homodimer (AID 2283351);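 further: rise in fluorescence from reassembled reporter fragments on ERα LBD homodimer in nucleus or whole cell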
Summary of the method: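 HEK293T cells stably expressing the human ERα ligand-binding domain (aa 310-547) as a homodimer PCA were dosed with compound for 8 h. Gain of fluorescence intensity versus DMSO vehicle was read by laser scanning cytometry.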

[3] = molecular target: Estrogen receptor (Homo sapiens) + Estrogen receptor beta (Homo sapiens) (UniProt P03372+Q92731); test: OT_ER_ERaERb_1440: Odyssey Thera (OT) 24-hour HEK293T Protein-Complementation Assay for Estrogen Receptor-alpha/-beta Homodimer (AID 2283356);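 further: heteromer of ER alpha and ER beta binding domains; hits raise reporter fluorescence and both agonists and antagonists give an increase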
Summary of the method: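 HEK293T cells stably expressing a PCA pair of ERα LBD (aa 310-547) and ERβ LBD (aa 263-489) were dosed for 24 h. Fluorescence intensity increase versus DMSO vehicle was fitted as gain-of-signal.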

[4] = molecular target: Estrogen receptor beta (Homo sapiens) (UniProt Q92731); test: OT_ER_ERbERb_0480: Odyssey Thera (OT) 8-hour HEK293T Protein-Complementation Assay for Estrogen Receptor-beta/-beta Homodimer (AID 2283357);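 further: active means signal gain over DMSO baseline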
Summary of the method: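 Readout: increase in mean fluorescence intensity (nucleus for agonists; nucleus plus cytoplasm for antagonists) relative to DMSO, from a reporter-fragment complementation of human ER-beta LBD homodimer in HEK293T cells dosed 8 hours.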

[5] = molecular target: Retinoic acid receptor alpha (Homo sapiens) (UniProt P10276); test: NVS_NR_hRAR_Antagonist: NovaScreen (NVS) Nuclear Receptor Binding Assay for human Retinoic Acid Alpha Receptor Antagonism (RAR) (AID 2283358)
Summary of the method: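 Cell-free TR-FRET binding assay on extracted receptor protein, run in antagonist mode; signal read 2 hours after chemical dosing. Loss of signal was fitted relative to DMSO baseline. Screened at 25 uM in duplicate, actives followed up in concentration series.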

[6] = molecular target: Nuclear receptor subfamily 1 group I member 2 (Homo sapiens) (UniProt O75469); test: NVS_NR_hPXR: NovaScreen (NVS) Nuclear Receptor Binding Assay for human Pregnane X Receptor (PXR) (AID 2283365);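 further: a drop in FRET signal versus DMSO baseline means the compound binds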
Summary of the method: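 Cell-free binding assay with extracted human PXR protein, read by TR-FRET 2 h after dosing; loss of signal relative to DMSO baseline indicates binding. Primary screen at 25 uM in duplicate, actives retested in concentration series.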

[7] = molecular target: human Thyroid Receptor Alpha (TRa), THRA (gene 7067) (UniProt P10827); test: NVS_NR_hTRa_Antagonist: NovaScreen (NVS) Nuclear Receptor Binding Assay for human Thyroid Receptor Alpha Antagonism (TRa) (AID 2283362);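 further: activity is loss of signal relative to DMSO baseline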
Summary of the method: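 Cell-free binding assay on extracted receptor protein, read 1 h after chemical dosing by AlphaLISA chemiluminescence; loss of signal relative to DMSO baseline marks antagonism. Primary screen ran in duplicate at 25 uM, with concentration series for actives.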

[8] = molecular target: Androgen Receptor/SRC-1 Co-activator, AR (gene 367) (UniProt P10275); test: OT_AR_ARSRC1_0960: Odyssey Thera (OT) 16-hour HEK293T Protein-Complementation Assay for Androgen Receptor/SRC-1 Co-activator (AID 2283353);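 further: actives raise the signal above DMSO so potency reflects increased AR and SRC-1 complex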
Summary of the method: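 HEK293T cells stably expressing AR and SRC-1 fused to split Venus YFP fragments via (Gly4Ser)2 linkers were dosed for 16 h. Nuclear/cytoplasmic fluorescence ratio at 488 nm, ≥400 cells per image, fitted for gain of signal versus DMSO.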

Nuclear receptor subfamily 1 group I member 2 (Homo sapiens), sequence (O75469 whole entry, looked up): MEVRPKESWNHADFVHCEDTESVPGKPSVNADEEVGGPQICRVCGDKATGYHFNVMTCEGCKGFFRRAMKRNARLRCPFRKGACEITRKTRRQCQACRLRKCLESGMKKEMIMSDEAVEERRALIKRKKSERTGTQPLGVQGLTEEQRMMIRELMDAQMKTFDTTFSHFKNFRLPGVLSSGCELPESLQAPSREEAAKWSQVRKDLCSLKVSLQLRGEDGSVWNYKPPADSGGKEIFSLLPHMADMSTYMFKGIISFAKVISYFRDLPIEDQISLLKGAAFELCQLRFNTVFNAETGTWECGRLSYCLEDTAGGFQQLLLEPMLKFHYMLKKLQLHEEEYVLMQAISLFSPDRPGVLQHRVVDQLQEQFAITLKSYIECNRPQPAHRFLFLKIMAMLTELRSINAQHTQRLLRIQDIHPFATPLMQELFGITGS
Estrogen receptor beta (Homo sapiens), sequence (Q92731 whole entry, looked up, the tested form may be a part): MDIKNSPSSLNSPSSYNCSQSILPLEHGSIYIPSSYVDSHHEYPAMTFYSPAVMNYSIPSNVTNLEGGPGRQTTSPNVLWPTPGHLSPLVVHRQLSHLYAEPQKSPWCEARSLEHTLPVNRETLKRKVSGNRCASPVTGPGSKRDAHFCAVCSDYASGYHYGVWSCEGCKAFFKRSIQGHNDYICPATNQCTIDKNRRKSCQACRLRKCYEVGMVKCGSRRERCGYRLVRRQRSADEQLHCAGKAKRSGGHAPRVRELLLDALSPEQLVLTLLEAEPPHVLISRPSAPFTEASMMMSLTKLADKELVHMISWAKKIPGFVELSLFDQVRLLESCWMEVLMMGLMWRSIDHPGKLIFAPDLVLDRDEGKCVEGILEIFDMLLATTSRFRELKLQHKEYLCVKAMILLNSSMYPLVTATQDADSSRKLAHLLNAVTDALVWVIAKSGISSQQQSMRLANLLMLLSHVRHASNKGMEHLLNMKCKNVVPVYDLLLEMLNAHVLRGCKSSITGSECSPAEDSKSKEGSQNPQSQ
Estrogen receptor (Homo sapiens) + Estrogen receptor beta (Homo sapiens), sequence (P03372 whole entry, looked up, the tested form may be a part): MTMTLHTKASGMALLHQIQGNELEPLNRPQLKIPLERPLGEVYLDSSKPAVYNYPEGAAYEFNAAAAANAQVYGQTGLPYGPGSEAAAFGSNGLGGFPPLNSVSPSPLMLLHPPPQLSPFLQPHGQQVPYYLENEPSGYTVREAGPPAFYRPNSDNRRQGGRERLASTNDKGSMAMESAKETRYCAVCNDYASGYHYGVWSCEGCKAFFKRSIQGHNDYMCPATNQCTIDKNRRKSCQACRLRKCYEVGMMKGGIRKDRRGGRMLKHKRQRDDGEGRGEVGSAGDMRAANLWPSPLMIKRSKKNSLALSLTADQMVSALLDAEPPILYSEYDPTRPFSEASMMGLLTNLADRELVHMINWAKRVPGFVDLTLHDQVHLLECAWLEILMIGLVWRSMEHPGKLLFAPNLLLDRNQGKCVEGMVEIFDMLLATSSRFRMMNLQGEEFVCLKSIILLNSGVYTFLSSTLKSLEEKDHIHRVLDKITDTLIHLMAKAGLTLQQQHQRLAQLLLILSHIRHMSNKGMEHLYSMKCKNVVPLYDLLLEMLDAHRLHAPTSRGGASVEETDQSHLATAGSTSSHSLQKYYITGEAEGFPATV
Estrogen receptor (Homo sapiens) + Estrogen receptor beta (Homo sapiens), sequence (Q92731 whole entry, looked up, the tested form may be a part): as the sequence (Q92731 whole entry, looked up, the tested form may be a part) above
Estrogen receptor (Homo sapiens), sequence (P03372 whole entry, looked up, the tested form may be a part): as the sequence (P03372 whole entry, looked up, the tested form may be a part) above
human Thyroid Receptor Alpha (TRa), THRA (gene 7067), sequence (P10827 whole entry, looked up): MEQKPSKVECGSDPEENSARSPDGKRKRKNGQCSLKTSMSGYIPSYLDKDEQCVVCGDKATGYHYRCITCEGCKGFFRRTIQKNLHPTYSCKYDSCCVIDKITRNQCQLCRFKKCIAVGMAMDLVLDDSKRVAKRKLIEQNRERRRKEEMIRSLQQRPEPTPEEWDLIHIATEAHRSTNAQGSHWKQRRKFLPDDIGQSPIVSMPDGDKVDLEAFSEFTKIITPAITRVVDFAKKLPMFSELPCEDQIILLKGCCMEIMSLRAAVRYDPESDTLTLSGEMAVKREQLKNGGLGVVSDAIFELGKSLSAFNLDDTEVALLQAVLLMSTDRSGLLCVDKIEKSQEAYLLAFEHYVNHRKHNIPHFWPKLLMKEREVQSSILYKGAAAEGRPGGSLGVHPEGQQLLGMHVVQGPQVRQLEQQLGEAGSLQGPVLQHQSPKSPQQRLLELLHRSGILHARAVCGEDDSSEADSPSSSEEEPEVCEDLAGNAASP
Retinoic acid receptor alpha (Homo sapiens), sequence (P10276 whole entry, looked up): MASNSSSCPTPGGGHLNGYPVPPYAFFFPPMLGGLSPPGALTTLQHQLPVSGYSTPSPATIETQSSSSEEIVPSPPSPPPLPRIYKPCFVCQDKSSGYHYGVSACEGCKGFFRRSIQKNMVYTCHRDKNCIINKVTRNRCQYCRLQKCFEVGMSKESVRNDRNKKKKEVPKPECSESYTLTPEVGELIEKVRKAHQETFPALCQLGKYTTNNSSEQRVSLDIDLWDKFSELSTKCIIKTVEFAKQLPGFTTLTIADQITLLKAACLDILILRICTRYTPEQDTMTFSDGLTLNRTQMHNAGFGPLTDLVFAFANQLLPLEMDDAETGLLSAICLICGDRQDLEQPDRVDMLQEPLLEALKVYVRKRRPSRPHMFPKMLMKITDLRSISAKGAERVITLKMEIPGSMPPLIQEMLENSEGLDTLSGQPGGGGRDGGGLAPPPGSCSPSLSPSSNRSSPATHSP
Androgen Receptor/SRC-1 Co-activator, AR (gene 367), sequence (P10275 whole entry, looked up, the tested form may be a part): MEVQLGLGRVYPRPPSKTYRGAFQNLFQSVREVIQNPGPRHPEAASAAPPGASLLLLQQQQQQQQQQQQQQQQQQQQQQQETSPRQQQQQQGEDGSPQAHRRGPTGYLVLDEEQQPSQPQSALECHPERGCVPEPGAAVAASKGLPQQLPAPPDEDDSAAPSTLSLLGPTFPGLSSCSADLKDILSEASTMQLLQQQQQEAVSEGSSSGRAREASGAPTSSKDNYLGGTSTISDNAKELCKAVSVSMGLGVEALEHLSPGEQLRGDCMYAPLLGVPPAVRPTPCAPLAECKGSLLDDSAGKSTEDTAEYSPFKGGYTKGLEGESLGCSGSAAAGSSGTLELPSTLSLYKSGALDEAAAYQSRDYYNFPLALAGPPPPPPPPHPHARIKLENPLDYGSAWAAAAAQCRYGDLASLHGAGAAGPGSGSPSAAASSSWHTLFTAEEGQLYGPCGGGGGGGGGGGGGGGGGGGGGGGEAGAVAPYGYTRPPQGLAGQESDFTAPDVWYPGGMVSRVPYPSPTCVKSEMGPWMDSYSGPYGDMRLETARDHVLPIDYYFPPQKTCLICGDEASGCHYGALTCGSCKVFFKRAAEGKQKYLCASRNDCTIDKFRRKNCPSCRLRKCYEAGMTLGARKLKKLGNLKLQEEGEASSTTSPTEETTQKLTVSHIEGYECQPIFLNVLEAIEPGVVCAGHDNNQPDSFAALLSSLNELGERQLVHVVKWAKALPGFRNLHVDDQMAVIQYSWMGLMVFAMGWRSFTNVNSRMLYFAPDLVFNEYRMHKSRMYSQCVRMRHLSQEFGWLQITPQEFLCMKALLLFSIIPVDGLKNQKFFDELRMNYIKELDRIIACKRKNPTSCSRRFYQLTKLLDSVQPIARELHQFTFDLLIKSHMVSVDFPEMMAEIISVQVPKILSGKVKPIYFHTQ

NCC1(Cc2noc(=O)[nH]2)CCCCC1
outcome [1]: inactive | outcome [2]: inactive | outcome [3]: inactive | outcome [4]: inactive

FC(F)(F)C(F)(F)C(F)(F)C(F)(F)C(F)(F)C(F)(F)CCI
outcome [1]: inactive | outcome [2]: inactive | outcome [5]: inactive | outcome [6]: inactive

Cc1ccc2ncccc2c1
outcome [1]: inactive | outcome [2]: inactive | outcome [5]: inactive | outcome [7]: inactive

C[Si]1(C)O[Si](C)(C)O[Si](C)(C)O[Si](C)(C)O1
outcome [1]: inactive | outcome [2]: inactive | outcome [3]: inactive | outcome [4]: inactive

CC(=O)OCCOCCOCCOC(C)=O
outcome [1]: inactive | outcome [2]: inactive | outcome [3]: inactive | outcome [4]: inactive | AC50 [6]: 33.4 µM (active)

C1CCC(SSC2CCCCC2)CC1
outcome [1]: inactive | outcome [2]: inactive | outcome [3]: inactive | AC50 [4]: 34.1 µM (active)

CN1CCCC1=O
outcome [1]: inactive | outcome [3]: inactive

COCCOCCOC
outcome [1]: inactive | outcome [8]: inactive | outcome [3]: inactive | outcome [4]: inactive

Nc1nc(N)c2nc(CNc3ccc(C(=O)N[C@@H](CCC(=O)O)C(=O)O)cc3)cnc2n1
outcome [1]: inactive | outcome [2]: inactive | outcome [3]: inactive | outcome [4]: inactive

CC(=O)OC/C=C(\C)CCC=C(C)C
outcome [1]: inactive | outcome [2]: inactive | outcome [6]: inactive

CC1(C)CC(N=C=O)CC(C)(CN=C=O)C1 (centres undefined)
outcome [1]: inactive | outcome [2]: inactive | outcome [7]: inactive

Cc1oc(-c2ccccc2)nc1CCOc1cccc2c1ccn2CCC(=O)O
outcome [1]: inactive | outcome [2]: inactive | outcome [3]: inactive
